Reference: PubChem BioAssay (NCI)
Compounds without any hit were thinned out: in the full panel of roughly 83,000, 20% have a hit.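 96-well plates, one dose, 48 hours. Percent growth reported; active if below 10.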 Values without a mark were called inactive. Active and inactive are the calls of the source.

Legend:
Assay in all cases: NCI-60 one-dose screen, 48 h (100 = growth as untreated, 0 = no growth, -100 = all killed)
Settings in all cases: 10 µM
[1] = tested on: NCI-H23 lung
[2] = tested on: NCI-H226 lung
[3] = tested on: NCI-H460 lung
[4] = tested on: 786-0 renal
[5] = tested on: COLO 205 colon
[6] = tested on: DU-145 prostate
[7] = tested on: MALME-3M melanoma
[8] = tested on: MDA-MB-231 breast
[9] = tested on: RXF 393 renal
[10] = tested on: SF-268 CNS
[11] = tested on: SF-295 CNS
[12] = tested on: SF-539 CNS
[13] = tested on: UACC-257 melanoma
[14] = tested on: M14 melanoma
[15] = tested on: HOP-92 NSCLC
[16] = tested on: A549/ATCC NSCLC
[17] = tested on: NCI-H522 lung
[18] = tested on: K-562 leukemia
[19] = tested on: NCI-H322M lung
[20] = tested on: HOP-62 NSCLC

| Structure (SMILES) | growth [1] | growth [2] | growth [3] | growth [4] | growth [5] | growth [6] | growth [7] | growth [8] | growth [9] | growth [10] | growth [11] | growth [12] | growth [13] | growth [14] | growth [15] | growth [16] | growth [17] | growth [18] | growth [19] | growth [20] |
| --- | --- | --- | --- | --- | --- | --- | --- | --- | --- | --- | --- | --- | --- | --- | --- | --- | --- | --- | --- | --- |
| C[C@@H](O)[C@H]1C(=O)N2C(C(=O)O)=C(SC3CN[C@H](C(=O)N(C)C)C3)[C@H](C)[C@H]12 (some centres not stated) | 97.2% | 99.2% | 102% | 103% | 113% | 110% | 92.9% | 99.6% | 114% | 105% | 96.2% | 113% | 106% | 100% | – | – | – | – | – | – |
| Cc1cc(CC(C)CC(C)(C)C)n(O)c(=O)c1 (configuration not stated) (tested in a mixture with another compound) | 14.6% | 14.1% | – | 29% | 95.5% | 19.5% | 8.49% (active) | 38.3% | 42.1% | 14.4% | 6.87% (active) | 6.73% (active) | -1.79% (active) | -35.9% (active) | 73.6% | 20.2% | – | – | – | – |
| Cc1c2cnccc2c(C)c2c1c1cc(O)ccc1n2C(C)C | 0.21% (active) | 79.3% | -10% (active) | 5.57% (active) | 17.9% | 12.1% | -17.9% (active) | 9.51% (active) | -39.5% (active) | 9.03% (active) | 34.5% | 7.2% (active) | – | -19% (active) | – | 7.74% (active) | -9.59% (active) | 16.9% | – | – |
| O=C1CC(=O)N(C(=O)c2nn(-c3ccc(Cl)cc3)cc2O)N1 | 39.3% | 43.1% | – | 50.7% | -13.4% (active) | 46.9% | – | 62.3% | 53.3% | 43.3% | -7.1% (active) | 39.7% | 66.1% | 47.5% | – | 44.5% | 5.35% (active) | 5.55% (active) | – | – |
| COc1cc(CNC(=O)C2CSC3(C)c4ccccc4C(=O)N23)cc(OC)c1OC (configuration not stated) | 96.9% | – | 106% | 102% | 105% | 109% | 109% | 98.3% | 98.7% | 101% | 104% | 98.2% | 73.8% | 108% | 88.4% | 83.1% | 68.8% | 71.9% | 99.7% | 90.1% |
| CN(C)CCCN1c2ccccc2CCc2ccc(Cl)cc21 | 71.2% | 85.7% | 79.4% | 71.3% | -11.9% (active) | 87.1% | 36.7% | 15.8% | 28.3% | 59.4% | 75.6% | 83.5% | -11.9% (active) | 7.07% (active) | – | 72.4% | – | – | – | – |
| CCn1c2ccc(O)cc2c2c(C)c3c[n+](C)ccc3c(C)c21 | 19.2% | 26.1% | – | 13.7% | 43.6% | 53.7% | -20.4% (active) | 71.7% | 57.1% | -10.1% (active) | 13.6% | 12.1% | – | 51.8% | – | 37.5% | -0.0478% (active) | 60% | – | – |
| O[C@@H]1CO[C@H]2[C@@H]1OC[C@@H]2O | 109% | 109% | – | 109% | 119% | 108% | – | 92.5% | 125% | 108% | – | 106% | 103% | 103% | – | – | 111% | 124% | – | – |
| CC1C(=NC(=O)c2cnccn2)C(C)C(c2ccc(Cl)cc2)NC1c1ccncc1 (configuration not stated) | 94% | 101% | 108% | 90.8% | – | 114% | – | 97% | 100% | 108% | 117% | 86.1% | 94.3% | 91.9% | – | – | 70.9% | – | – | – |
| CC(C)[N+]1(C)C2CC[C@@H]1CC(OC(=O)C(CO)c1ccccc1)C2 (some centres not stated) | 92% | 103% | 108% | 103% | 113% | 117% | 103% | 98.8% | 120% | – | – | – | 96.9% | 110% | – | 92.3% | – | – | – | – |
